In all, about 350,000 compounds went through this assay and about 31,000 (8.9%) were called active. About 15% were inconclusive and are not listed. The call rests on the fitted dose curve; in most records, active means well fitted inhibition curve with a large enough effect; inconclusive means small, poorly fitted or top-dose-only effect; inactive means no such curve, though single readings can be large or run the other way. Many of the other results were omitted from the sample, so actives are more common in it than they were.

The text below walks through data of PubChem BioAssay AID504332 (National Center for Advancing Translational Sciences (NCATS), 2011).
On the % scale 0 is the no-effect control and ±100 the full control effect; potency means the concentration at half of the fitted maximal effect.

For the assay, the target named is Histone-lysine N-methyltransferase EHMT2 (Homo sapiens) (UniProt Q96KQ7). The assay can be described thus: qHTS Assay for Inhibitors of Histone Lysine Methyltransferase G9a. Further: nearly all actives have a fitted effect of over 75% in size. The note with it: G9a H3K9 monomethylation, AlphaScreen, 2 h; series mostly up to 59 µM; activity, negative = inhibition: at the top concentration. The gist of the method: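 Quantitative HTS format: methyltransferase activity on a biotin-tagged H3K9 peptide is measured by AlphaScreen, using a rabbit anti-monomethyl-H3K9 antibody with streptavidin donor and anti-IgG acceptor beads. Final levels are 20 nM enzyme, 500 nM peptide, 20 uM SAM; 2 h RT.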
Histone-lysine N-methyltransferase EHMT2 (Homo sapiens), sequence (Q96KQ7 913-1193 limits assumed): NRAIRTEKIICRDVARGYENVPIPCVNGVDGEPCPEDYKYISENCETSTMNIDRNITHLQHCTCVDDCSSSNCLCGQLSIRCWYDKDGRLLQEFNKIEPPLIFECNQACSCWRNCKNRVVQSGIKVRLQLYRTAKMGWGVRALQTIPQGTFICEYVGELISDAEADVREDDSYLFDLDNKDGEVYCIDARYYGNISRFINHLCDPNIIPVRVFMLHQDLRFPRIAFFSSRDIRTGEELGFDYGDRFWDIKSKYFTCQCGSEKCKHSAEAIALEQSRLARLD
On the technique in general: qHTS replaces the single test concentration by a dilution series.
With `COc1cc(C)cc(CN2CCC(Cc3ccccc3)CC2)c1O`, the activity, negative = inhibition was -9.7% [at 2.33 µM] (inactive).

Turning to `O=C(CCNC(=O)c1ccc(Br)cc1)NCC(c1ccco1)N1CCCCC1` (stereo not given), the activity, negative = inhibition was 19.9% [at 12.7 µM] (inactive).

Consider `Cc1sc2nc(SCCO)n(-c3ccccc3)c(=O)c2c1C`, for which the activity, negative = inhibition was -15.9% [at 102 µM] (inactive).

In the case of `COc1ccc(CCN2C(=O)N(c3cccc(OC)c3)C(=O)C2CC(=O)Nc2ccccc2)cc1` (stereo not given), the “activity, negative = inhibition” value was -26.4% (inactive).

`O=C1C=CC(=O)N1c1ccc(N2CCCCC2)cc1`: the Potency is 0.562 µM (active).

As for `COCc1cc(C(C)=O)ccc1OC`, the activity, negative = inhibition was -11.9% [at 12.7 µM] (inactive).

For the molecule `Cc1ccnc(NS(=O)(=O)c2ccc(NC(=O)c3oc4ccccc4c3C)cc2)n1`, the Potency is 25.1 µM (active).

Consider `COc1cccc(NC(=O)CN2CCN(c3nc(-c4cccc(OC)c4)cs3)CC2)c1`, for which the Potency was 10 µM (active).

For the molecule `Cc1cccc(C)c1NC(=O)COC(=O)c1ccccc1O`, the “activity, negative = inhibition” value was 16.4% [at 102 µM] (inactive).

With `CCOC(=O)c1cc(-c2ccc(OC)c(S(=O)(=O)Nc3ccc(OC)cc3OC)c2)on1`, the “activity, negative = inhibition” value was -24.5% (inactive).

For `CCn1c(SCC(=O)Nc2nccs2)nnc1-c1ccncc1`, the “activity, negative = inhibition” value is -2.99% [at 12.7 µM] (inactive).

Turning to `CCCCn1c(N)c(N(CC(C)C)C(=O)C2CSC3(C)CCC(=O)N23)c(=O)[nH]c1=O` (stereo not given), the Potency was 50.1 µM (active).

`COc1ccc(C2NC(=O)N(C)C3=C2C(=O)N(c2ccc(C(=O)O)cc2)C3)cc1` (stereo not given): the “activity, negative = inhibition” value was -0.267% (inactive).

For the molecule `Cc1ccccc1NC(=O)Cn1c(=O)n(Cc2ccco2)c(=O)c2ccc(C(=O)NC3CCCC3)cc21`, the “activity, negative = inhibition” value is -0.813% (inactive).

For the molecule `COc1ccccc1-c1nc(SC)n[nH]1`, the “activity, negative = inhibition” value was -11.3% [at 102 µM] (inactive).

As to `O=C(Nc1ccccc1Br)c1cc(CN2CCCC2)on1`, the “activity, negative = inhibition” value is -5.99% (inactive).

Regarding `Cc1cccc(N2CCN(C(=O)c3ccc4c(c3)CCN4S(=O)(=O)c3ccccc3)CC2)c1C`, the “activity, negative = inhibition” value was -28.9% (inactive).

For `O=C(NCc1ccco1)c1sc2cccc(F)c2c1Cl`, the Potency is 8.91 µM (active).

Take `O=C(CSc1nnc(N2CCOCC2)n1-c1cccc(F)c1)N1CCN(c2ccccn2)CC1`: the activity, negative = inhibition was -9.34% [at 12.7 µM] (inactive).

With `COc1ccc(-c2nc3ccc(C(=O)NCc4ccc(C)cc4)cc3nc2-c2ccc(OC)cc2)cc1`, the “activity, negative = inhibition” value was 23.6% (inactive).

Regarding `O=C(CSc1ccccc1)Nc1ccc(C(=O)Nc2cccc(O)c2)cc1`, the activity, negative = inhibition is 15.3% [at 102 µM] (inactive).

Turning to `O=C(O)c1ccc(NS(=O)(=O)c2ccc3c(c2)C(=O)c2cc(S(=O)(=O)Nc4ccc(C(=O)O)cc4)ccc2-3)cc1`, the Potency was 50.1 µM (active).

`COc1ccc(Cn2ccn(Cc3cccc(OC)c3)c(=O)c2=O)cc1`: the “activity, negative = inhibition” value is -3.66% (inactive).

For the molecule `COc1ccc(CCNC(=O)c2ccc(-n3c(C)cc4c3CCCC4)cc2)cc1OC`, the “activity, negative = inhibition” value is -40.5% (inactive).

As for `Cc1ccc(C)c(NC(=O)Cn2ccn(-c3ccc(F)cc3)c(=O)c2=O)c1`, the “activity, negative = inhibition” value is -3.23% (inactive).

Turning to `COc1cccc(-c2nnc(SCC(=O)N3CCC(C)CC3)o2)c1`, the “activity, negative = inhibition” value is 1.74% (inactive).

As for `CCC(C)N(C(=O)CSc1nnnn1-c1ccccc1OC)C1CCS(=O)(=O)C1` (stereo not given), the “activity, negative = inhibition” value is -13% (inactive).

Regarding `O=C(O)c1ccc(Cn2c(=S)[nH]c3cc(Cl)ccc3c2=O)cc1`, the Potency was 39.8 µM (active).

With `Cc1cc(Oc2ccc(Cl)cc2)nc(SCC(=O)c2ccccc2)n1`, the “activity, negative = inhibition” value was 16.6% (inactive).

`CC(=O)c1ccc(NS(=O)(=O)c2ccc(-c3cc(C)no3)s2)cc1`: the “activity, negative = inhibition” value was 3.66% (inactive).

In the case of `Cc1ccccc1Nc1nc(N)nc(COC(=O)CCC(=O)c2ccc(F)cc2)n1`, the “activity, negative = inhibition” value was -37.6% [at 102 µM] (inactive).

For the molecule `Oc1c(C(c2ccco2)N2CCC3(CC2)OCCO3)sc2ncnn12` (stereo not given), the Potency is 35.5 µM (active).

As to `COC(=O)C1=C(C)N(C)C(=O)NC1c1ccc([N+](=O)[O-])o1` (stereo not given), the “activity, negative = inhibition” value is -2.67% [at 102 µM] (inactive).

On to `O=[N+]([O-])c1cc(S(=O)(=O)N2CCCC2)ccc1NN=C1CCCC1`, for which the “activity, negative = inhibition” value is 2.51% (inactive).

For `CCSc1nc2sc3c(c2c(=O)[nH]1)CC(C)(C)OC3`, the “activity, negative = inhibition” value was 7.55% [at 102 µM] (inactive).

For `O=C(c1cc(C(=O)N2CCN(c3ccc(F)cc3)CC2)cc([N+](=O)[O-])c1)N1CCN(c2ccc(F)cc2)CC1`, the activity, negative = inhibition was 1.74% [at 0.501 µM] (inactive).

With `CCOC(=O)C1(Cc2ccccc2C)CCCN(C(=O)c2ccc(COC)o2)C1` (stereo not given), the “activity, negative = inhibition” value is -36.1% [at 102 µM] (inactive).

Turning to `COc1cc(NC(=O)Cn2nc(-c3ccc(C)c(C)c3)ccc2=O)cc(OC)c1`, the “activity, negative = inhibition” value is 2.48% (inactive).

With `CCc1ccc(NC(=O)CCS(=O)(=O)c2cc3c(cc2Cl)NC(=O)CO3)cc1`, the “activity, negative = inhibition” value was -7.38% (inactive).

`COc1ccc(C)cc1NC(=O)CN(C)S(=O)(=O)c1ccc2c(c1)n(C)c(=O)c(=O)n2C`: the “activity, negative = inhibition” value was 42.7% [at 102 µM] (inactive).

For the molecule `O=C(CSc1nncs1)NC1CCCc2ccccc21` (stereo not given), the “activity, negative = inhibition” value is 3.13% [at 102 µM] (inactive).

As to `O=C(N/N=C/c1ccc(Br)o1)c1cncc(Br)c1`, the “activity, negative = inhibition” value is -6.67% (inactive).

For `CCOC(=O)c1c(C)[nH]c(C)c1S(=O)(=O)N1CCCC(C(=O)NCc2ccccc2Cl)C1` (stereo not given), the “activity, negative = inhibition” value is -29.4% (inactive).

For `O=C(Nc1c2c(nn1-c1ccc(F)cc1)CS(=O)C2)C12CC3CC(CC(C3)C1)C2` (stereo not given), the “activity, negative = inhibition” value was -7.51% [at 102 µM] (inactive).

For `COc1cc(NC(=S)N2CCCC(C)C2)cc(OC)c1OC` (stereo not given), the Potency is 50.1 µM (active).

For `COc1ccc(NC(=O)Nc2cccc3cccnc23)cc1`, the “activity, negative = inhibition” value is -19.4% [at 102 µM] (inactive).

Regarding `Cc1ccc(S(=O)(=O)N2CCc3cc(C(=O)Nc4ccc(Cl)cc4C)ccc32)cc1`, the “activity, negative = inhibition” value was 3.64% (inactive).

As to `Cc1occc1C(=O)Nc1nnc(-c2ccncc2)s1`, the “activity, negative = inhibition” value was -37.1% [at 12.7 µM] (inactive).

Consider `CCCCCCCNC(=O)C1(CC2CC(c3cccc(Br)c3)=NO2)CCN(C(=O)c2cc(OCC)c(OCC)c(OCC)c2)CC1` (stereo not given), for which the activity, negative = inhibition is -31.9% [at 2.33 µM] (inactive).

Consider `O=C(CSc1nnc(COc2ccc(Cl)cc2)n1Cc1ccco1)N1CCNC1=O`, for which the activity, negative = inhibition was -16.3% [at 0.501 µM] (inactive).

In the case of `Cc1ccc(-c2csc3nnc(SCC(=O)NCc4ccco4)n23)cc1`, the Potency is 17.8 µM (active).

With `COc1cccc(C2=CC(=O)C[C@H](c3ccc(F)cc3)C2)c1OC`, the activity, negative = inhibition was -9.38% [at 0.501 µM] (inactive).

Take `Cc1ccc(Cn2c(=O)n(CCCC(=O)NCc3ccccc3Cl)c(=O)c3ccccc32)cc1`: the “activity, negative = inhibition” value is 35% (inactive).

As for `Cc1ccc(S(=O)(=O)c2c(Nc3cccc(Cl)c3)sc(C(=O)c3ccc4c(c3)OCO4)c2N)cc1`, the “activity, negative = inhibition” value is -12.4% (inactive).

On to `CN(C)S(=O)(=O)c1cccc(NC(=O)COc2ccc3ccccc3c2)c1`, for which the “activity, negative = inhibition” value is -10.1% [at 12.7 µM] (inactive).

For `O=S(=O)(c1ccc(Br)c2ccccc12)N1CCOCC1`, the activity, negative = inhibition is 24.5% [at 0.501 µM] (inactive).

For the molecule `CCOC(=O)C1CCC(CN(Cc2ccc(OC)cc2)S(=O)(=O)c2ccc(F)c(C(=O)Nc3cc(C)ccc3C)c2)CC1` (stereo not given), the “activity, negative = inhibition” value is 1.59% (inactive).

In the case of `Cn1cnc([N+](=O)[O-])c1Nc1ccccc1O`, the Potency was 25.1 µM (active).

On to `CC(C)OC(=O)CN1CCN(c2ccc(Cl)cc2)CC1`, for which the “activity, negative = inhibition” value was 1.33% [at 102 µM] (inactive).

With `CCOC(=O)c1sc(NC(=O)CSc2n[nH]c(CC)n2)nc1C`, the activity, negative = inhibition was 3.78% [at 102 µM] (inactive).
